# Rows were chosen to be rich in hits. Some 3.5% of all compounds tested hit in one or more screens of this group.
# TEAD-YAP inh: TEAD-YAP interaction inhibition; inhibition, % at 9.12 µM; HEK-TIYL cells, TEAD-Gal4/YAP UAS-luciferase luminescence; AID 1259422; 640,000 compounds, 1.4% hits; in the data active = inhibition above about 32%;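 note: 0% = median of test compound wells and 100% = reference inhibitor wells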
# MITF inh: human MITF inhibition, primary screen; AID 1259374; O75030; AlphaScreen MITF homodimerization, bead proximity signal; inhibition, % at 2.6 µM; 650,000 compounds, 0.91% hits; in the data active = inhibition above about 50%;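 note: 0% = vehicle wells with protein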
# GPR151 activ: activates the human receptor GPR151; Q8TDV0; PathHunter beta-arrestin GPR151 cells, luminescence; activation, % at 11.2 µM; 650,000 compounds, 1% hits; AID 1508602; in the data active = activation above about 4.9%;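 note: 0% = median of compound wells and 100% = cells with positive control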
# Target sequence (Q8TDV0 whole entry, looked up): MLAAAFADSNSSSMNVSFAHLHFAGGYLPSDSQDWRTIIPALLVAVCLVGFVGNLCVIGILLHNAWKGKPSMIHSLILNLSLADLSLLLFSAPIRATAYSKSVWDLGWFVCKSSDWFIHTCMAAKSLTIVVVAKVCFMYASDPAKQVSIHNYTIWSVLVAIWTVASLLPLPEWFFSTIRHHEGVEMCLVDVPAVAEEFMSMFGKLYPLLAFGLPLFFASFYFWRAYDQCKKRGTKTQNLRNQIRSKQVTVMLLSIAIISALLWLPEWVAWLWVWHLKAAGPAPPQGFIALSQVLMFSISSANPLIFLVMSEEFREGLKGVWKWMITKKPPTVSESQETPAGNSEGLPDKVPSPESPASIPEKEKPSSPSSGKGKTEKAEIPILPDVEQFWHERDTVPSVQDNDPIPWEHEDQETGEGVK
# FBW7 act: activators of human E3 ligase FBW7. Q969H0. AlphaScreen FBW7–phospho-cyclin E peptide binding, activator screen. normalized activity (activation), % at 26.1 µM. 650,000 compounds, 0.13% hits. AID 1259310; in the data active = normalized activity above about 1.9%;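 note: purified mutant Fbw7 with reduced substrate affinity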
# MITF inh conf: human MITF inhibition, confirmation. AID 1259372. inhibition, % at 2.6 µM. AlphaScreen MITF homodimerization, biotin/His-MITF beads. 4,700 compounds, 16% hits. shares compounds with MITF inh;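 active = inhibition above a cutoff derived from the DMSO control wells, cut at about 28% in these data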;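 note: 0% = MITF dimer wells with DMSO only; inhibitors lower the bead chemiluminescence by keeping MITF from dimerizing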
# AS interf ctr: optically interferes with AlphaScreen signal. shares compounds with MITF inh. LysRS AlphaScreen counterscreen, signal interference, triplicate. inhibition, % at 2.6 µM. 4,700 compounds, 7.6% hits. AID 1259376;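 active = inhibition above a cutoff derived from the DMSO control wells, cut at about 30% in these data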
# Numbers without * were called inactive; / = not tested or not shown; ! = not confirmed by another sample.
SMILES,TEAD-YAP inh,MITF inh,GPR151 activ,FBW7 act,MITF inh conf,AS interf ctr
O=C(CNCc1cccnc1)N(c1ccccc1)c1ccccc1,-5,95*,1,0,8,17
O=[N+]([O-])c1ccccc1CN1CCN(S(=O)(=O)Cc2ccccc2)CC1,12,70*,1,1,12,18
O=[N+]([O-])c1cccc(CN2CCN(S(=O)(=O)c3ccc(Cl)cc3)CC2)c1,3,64*,-1,0,13,16
Cc1cc(C(=O)NC(C)c2ccccc2)n(-c2ccccc2)n1 (centres undefined),2,0,0,0,/,/
c1cn(-c2ccc(Nc3nc4ncnc(NCCN5CCOCC5)c4[nH]3)cc2)cn1,-6,88*,1,0,6,20
Clc1ccc2nc(-c3ccc(Br)cc3)cn2c1,-78,-13,0,0,/,/
O=C(N/N=C/c1ccccc1Cl)c1ccccc1I,-16,9,3,0,/,/
COc1cc(CN2CCN(C3CCCCC3)CC2)cc(OC)c1O,-8,65*,-1,0,8,29
O=C(c1cccc(Cl)c1)N1CCN(C2CCCC2)CC1,0,53*,1,0,-3,-2
Cc1ccnc(NC(=O)C2CCCC2)c1,-11,16,0,0,/,/
CCOC(=O)C1=C(C)Nc2nc(SCC(C)C)nn2C1c1cccs1 (centres undefined),-2,-3,0,0,/,/
COc1cc(/C=C/c2[nH]c(=O)[nH]c(=O)c2[N+](=O)[O-])cc(Cl)c1O,2,11,0,0,/,/
Nc1ncc(-c2ccncc2)nc1-c1ccc(N2CCOCC2)cc1,-11,15,0,0,/,/
CCOC(=O)c1[nH]c(C)c(C(=O)Nc2ccccc2)c1C,-14,3,0,0,/,/
COc1ccc(-n2nnc3c(N4CCN(C(=O)CC5CCCCC5)CC4)ncnc32)cc1,-3,1,2,0,/,/
O=C(COC(=O)C1CCC(=O)N1)Nc1ccccc1Br (centres undefined),-1,53*,1,0,-3,0
COc1ccccc1CN1CCC(N2CCCCC2)CC1,3,70*,-1,1,3,21
Cc1cc2c(=O)n(CC(=O)NCC(=O)N3CCC(C(N)=O)CC3)cnc2s1,10,6,0,0,/,/
O=C(NNC(=S)Nc1ccc2c(c1)OCO2)c1ccccn1,-47,117*,-2,-2,96*,91*
Cc1ccoc1C(=O)NCc1occc1C(=O)O,15,57*,-1,0,10,7
COc1ccccc1Cn1c(C)nc2ccc([N+](=O)[O-])cc2c1=O,4,-5,1,0,/,/
O=C(c1cccc2ccccc12)N1CCN(Cc2nc3ccccc3[nH]2)CC1,10,59*,2,0,-2,13
O=C(c1ccccc1)c1ccc2nc(-c3ccc(NC(=O)c4ccccc4Cl)cc3)[nH]c2c1,-29,-1,-1,0,/,/
CCN(CC)CCN(C)Cc1ccc([N+](=O)[O-])cc1,-8,73*,1,0,8,21
Cn1cc(-c2ncoc2-c2ccnc(Nc3ccc(N4CCOCC4)cc3)c2)cn1,30,-7,0,0,/,/
SMILES,TEAD-YAP inh,MITF inh,GPR151 activ,FBW7 act,MITF inh conf,AS interf ctr
C=CCOc1c(Br)cc(C2C(C#N)=C(N)Oc3cc(O)ccc32)cc1OC (centres undefined),6,-6,1,0,/,/
CCCS(=O)(=O)N1CCN(Cc2nc3ccccc3[nH]2)CC1,-7,67*,-1,0,7,20
Cc1ccc2c(c1Br)C1(C(=O)N2)C(C#N)=C(N)Oc2cc(N)ccc21 (centres undefined),9,-7,0,0,/,/
COc1ccc(-c2coc3cc(O)cc(O)c3c2=O)cc1,37*!,-5,0,0,/,/
CCCN1CCCc2cc(CCNS(=O)(=O)c3cccs3)ccc21,-3,58*,-1,0,-6,-3
O=c1ccc(-c2ccccc2)cn1Cc1ccccc1,2,-6,3,0,/,/

# Screening results deposited in PubChem by The Scripps Research Institute Molecular Screening Center.
